Compounds without any hit were thinned out: in the full panel of roughly 83,000, 20% have a hit.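 Activity criterion: percent growth below 10, measured after cells in 96-well plates were exposed to a single compound concentration for 48 hours.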 Calls of active or inactive are those of the source.
Each compound was assayed on 786-0 renal (assay: NCI-60 one-dose screen, 48 h (100 = growth as untreated, 0 = no growth, -100 = all killed)). Conditions: 10 µM unless noted.

Structure (SMILES) | growth
CC(=O)NNC(=O)c1sc(NC(C)=O)nc1C | 122% (inactive)
Nc1ccc(S(=O)(=O)c2ccc(NO)cc2)cc1 | 99.1% (inactive)
Cc1c(Cc2ccccc2)c(=O)oc2c(C)c(OCC(=O)n3nc(C#N)cc3N)ccc12 | 97% (inactive)
NC(=O)CC(NC(=O)COc1ccc(Cl)cc1Cl)C(=O)O (stereo not given) | 108% (inactive)
CCCCCCCCC1OC1CCCCCCCC(=O)O (stereo not given) | 100% (inactive)
CC(=O)/C(=C/c1ccc(-c2ccccc2)cc1)C(=O)c1ccccc1 | 92% (inactive)
COc1ccc(-c2nc(Nc3nc4ccccc4[nH]3)nc(N)c2C#N)cc1 | 102% (inactive)
CCC(CCCN1C(=O)c2ccccc2C1=O)Nc1cc(OC)cc2cccnc12 (stereo not given) | 103% (inactive)
CC(=O)OC1/C=C\CC/C=C\C1 (stereo not given) | 102% (inactive)
CCc1ccc(C(=Nc2ccc(N(C)C(=O)CN3CCN(C)CC3)cc2)c2c(O)[nH]c3ccc(C(=O)OC)cc23)cc1 | -93.3% (active)
c1ccc2[nH]c(-c3ccc(OCCCCCOc4ccc(-c5nc6ccccc6[nH]5)cc4)cc3)nc2c1 | 14.7% (inactive)
Oc1ccc(CN(Cc2ccc(C(F)(F)F)cc2)Cc2ccc(O)c3ncccc23)c2cccnc12 | 11.4% (inactive)
COc1ccc2nc3cc(Cl)ccc3c(NCCCNC(C)=O)c2c1 | 48.9% (inactive)
O=C(N/N=C\c1ccc(Cl)cc1)C(=O)N/N=C\c1ccc(Cl)cc1 | 91.2% (inactive)
Cc1nc2c(nnn2-c2ccccc2)c2nc(-c3ccccc3)oc(=O)c12 | 101% (inactive)
COC(=O)c1ccc2[nH]c(O)c(C(=Nc3ccc(N(C)C(=O)CN4CCN(C)CC4)cc3)c3ccc(N)cc3)c2c1 | 63.9% (inactive)
Cc1nc(N)sc1C(=O)NCCO | 129% (inactive)
CC(=O)Nc1nc(C)c(C(=O)N/N=C/N2CCOCC2)s1 | 77.1% (inactive)
O=C(O)CC1Cc2ccccc2C1C(=O)O (stereo not given) | 105% (inactive)
Cc1ccc2c(c1)C(=O)CCS2 | 101% (inactive)

Structure (SMILES) | growth
CCC(C)(C)c1ccc(OCCCCCCN2CCNCC2)cc1 | 59.5% (inactive)
c1ccc(Nc2ccccn2)cc1 | 95.1% (inactive)
Brc1ccc(-c2nc3ccccc3s2)cc1 | 106% (inactive)
O=C1/C(=N\c2cc(=O)[nH]n2S(=O)(=O)c2ccccc2)Nc2ccccc21 | 106% (inactive)
CCCC(C)c1cc(Cc2cc(Cl)cc(Cl)c2O)c(O)c(Cc2cc(Cl)cc(Cl)c2O)c1 (stereo not given) | 6.89% (active)
c1ccc(Nc2ncc3c(n2)-c2cccn2CC3)cc1 | 98.7% (inactive)
CC1=C(C)C(=O)C(C(C)C2=C(C)C(=O)C(C)=C(C)C2=O)=C(C)C1=O | 88.1% (inactive)
C=CCSc1nnc(COc2ccc3c(C)c(Cc4ccccc4)c(=O)oc3c2C)o1 | 102% (inactive)
CCOc1nc(-c2ccccc2)cc2c(O)c(C(=O)N/N=C/c3ccccc3O)[nH]c(=O)c12 | 103% (inactive)
CC(=O)Nc1nc(C)c(C(=O)NNC(=O)Nc2ccccc2)s1 | 110% (inactive)
c1cc[c]([Bi]([c]2ccccc2)[c]2ccccc2)cc1 | 94% (inactive)
COc1cc(NC(=O)CSc2nc3ccc(Cl)cc3c(=O)n2-c2ccc(F)cc2)cc(OC)c1OC | 75.2% (inactive)
CC(=O)Nc1nc(C)c(C(=O)NN)s1 | 93% (inactive)
COC(=O)C(C)[C@H]1CC[C@@H]2[C@]1(C)CC=C1[C@]23C=C[C@]2(C[C@@H](OC(C)=O)CC[C@]12C)C(C(=O)OC)C3C(=O)OC (stereo not given in full) | 105% (inactive)
Cc1nc2c(nnn2-c2ccccc2)c2nc(-c3ccc(Cl)cc3)oc(=O)c12 | 105% (inactive)
CCCCCCCCC/C(=N\NC(=O)c1ccncc1)c1ccc(O)c(O)c1O | 11.1% (inactive)
CNCCCNCCCCNCCCN1C(=O)c2ccc3c4c(ccc(c24)C1=O)C(=O)N(CCCNCc1ccccc1OC)C3=O | 38.6% (inactive)
Cc1nc(NC(=S)Nc2ccc(F)cc2)sc1C(=O)NNC(=S)Nc1ccc(F)cc1 | 18.9% (inactive)
CCOc1ccc(/C=N/NC(=O)c2cccc3ccccc23)cc1OCC | 102% (inactive)
O=C(/C=C/c1ccc(Br)cc1)c1ccccc1 | 85.1% (inactive)

The compounds below were run on COLO 205 colon in the same assay as above. Conditions: 10 µM unless noted.

Structure (SMILES) | growth
CC(=O)NNC(=O)c1sc(NC(C)=O)nc1C | 108% (inactive)
Nc1ccc(S(=O)(=O)c2ccc(NO)cc2)cc1 | 111% (inactive)
Cc1c(Cc2ccccc2)c(=O)oc2c(C)c(OCC(=O)n3nc(C#N)cc3N)ccc12 | 107% (inactive)
NC(=O)CC(NC(=O)COc1ccc(Cl)cc1Cl)C(=O)O (stereo not given) | 106% (inactive)
CCCCCCCCC1OC1CCCCCCCC(=O)O (stereo not given) | 105% (inactive)
CC(=O)/C(=C/c1ccc(-c2ccccc2)cc1)C(=O)c1ccccc1 | 93.6% (inactive)
COc1ccc(-c2nc(Nc3nc4ccccc4[nH]3)nc(N)c2C#N)cc1 | 81.4% (inactive)
CCC(CCCN1C(=O)c2ccccc2C1=O)Nc1cc(OC)cc2cccnc12 (stereo not given) | 119% (inactive)
CC(=O)OC1/C=C\CC/C=C\C1 (stereo not given) | 121% (inactive)
CCc1ccc(C(=Nc2ccc(N(C)C(=O)CN3CCN(C)CC3)cc2)c2c(O)[nH]c3ccc(C(=O)OC)cc23)cc1 | -69.4% (active)
c1ccc2[nH]c(-c3ccc(OCCCCCOc4ccc(-c5nc6ccccc6[nH]5)cc4)cc3)nc2c1 | 121% (inactive)
Oc1ccc(CN(Cc2ccc(C(F)(F)F)cc2)Cc2ccc(O)c3ncccc23)c2cccnc12 | 19.6% (inactive)
COc1ccc2nc3cc(Cl)ccc3c(NCCCNC(C)=O)c2c1 | 23.7% (inactive)
O=C(N/N=C\c1ccc(Cl)cc1)C(=O)N/N=C\c1ccc(Cl)cc1 | 97% (inactive)
Cc1nc2c(nnn2-c2ccccc2)c2nc(-c3ccccc3)oc(=O)c12 | 115% (inactive)
COC(=O)c1ccc2[nH]c(O)c(C(=Nc3ccc(N(C)C(=O)CN4CCN(C)CC4)cc3)c3ccc(N)cc3)c2c1 | 41.4% (inactive)
Cc1nc(N)sc1C(=O)NCCO | 126% (inactive)
CC(=O)Nc1nc(C)c(C(=O)N/N=C/N2CCOCC2)s1 | 127% (inactive)
O=C(O)CC1Cc2ccccc2C1C(=O)O (stereo not given) | 114% (inactive)
Cc1ccc2c(c1)C(=O)CCS2 | 98.2% (inactive)

Structure (SMILES) | growth
CCC(C)(C)c1ccc(OCCCCCCN2CCNCC2)cc1 | -50% (active)
c1ccc(Nc2ccccn2)cc1 | 99.8% (inactive)
Brc1ccc(-c2nc3ccccc3s2)cc1 | 106% (inactive)
O=C1/C(=N\c2cc(=O)[nH]n2S(=O)(=O)c2ccccc2)Nc2ccccc21 | 114% (inactive)
CCCC(C)c1cc(Cc2cc(Cl)cc(Cl)c2O)c(O)c(Cc2cc(Cl)cc(Cl)c2O)c1 (stereo not given) | 23.9% (inactive)
c1ccc(Nc2ncc3c(n2)-c2cccn2CC3)cc1 | 112% (inactive)
CC1=C(C)C(=O)C(C(C)C2=C(C)C(=O)C(C)=C(C)C2=O)=C(C)C1=O | 104% (inactive)
C=CCSc1nnc(COc2ccc3c(C)c(Cc4ccccc4)c(=O)oc3c2C)o1 | 117% (inactive)
CCOc1nc(-c2ccccc2)cc2c(O)c(C(=O)N/N=C/c3ccccc3O)[nH]c(=O)c12 | 105% (inactive)
CC(=O)Nc1nc(C)c(C(=O)NNC(=O)Nc2ccccc2)s1 | 105% (inactive)
c1cc[c]([Bi]([c]2ccccc2)[c]2ccccc2)cc1 | 105% (inactive)
COc1cc(NC(=O)CSc2nc3ccc(Cl)cc3c(=O)n2-c2ccc(F)cc2)cc(OC)c1OC | 107% (inactive)
CC(=O)Nc1nc(C)c(C(=O)NN)s1 | 108% (inactive)
COC(=O)C(C)[C@H]1CC[C@@H]2[C@]1(C)CC=C1[C@]23C=C[C@]2(C[C@@H](OC(C)=O)CC[C@]12C)C(C(=O)OC)C3C(=O)OC (stereo not given in full) | 98.8% (inactive)
Cc1nc2c(nnn2-c2ccccc2)c2nc(-c3ccc(Cl)cc3)oc(=O)c12 | 120% (inactive)
CCCCCCCCC/C(=N\NC(=O)c1ccncc1)c1ccc(O)c(O)c1O | 27.6% (inactive)
CNCCCNCCCCNCCCN1C(=O)c2ccc3c4c(ccc(c24)C1=O)C(=O)N(CCCNCc1ccccc1OC)C3=O | 10.8% (inactive)
Cc1nc(NC(=S)Nc2ccc(F)cc2)sc1C(=O)NNC(=S)Nc1ccc(F)cc1 | 85.9% (inactive)
CCOc1ccc(/C=N/NC(=O)c2cccc3ccccc23)cc1OCC | 110% (inactive)
O=C(/C=C/c1ccc(Br)cc1)c1ccccc1 | 109% (inactive)
